Experimental data reported in the supplement of paper PMC3842684.

What was measured:
[1] = tested on: P. falciparum NF54-pfs16-GFP early (I-III) stage gametocytes; assay: relative % inhibition of viable gametocyte number; higher = more gametocytocidal; conditions: stage: early (I-III) gametocyte, incubation 72 h
Summary of the method: (§1)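 In 384-well poly-D-lysine imaging plates, NF54 pfs16-GFP gametocytes (magnet-isolated, early I/IIa on day 2 or late on day 8; 10% parasitaemia, 0.1% haematocrit) received compound in duplicate at 5 or 0.5 µM. Plates stood 72 h at 37°C in 5% CO2 and 5% O2, then overnight with MitoTracker Red before confocal imaging, where elongated GFP objects with MitoTracker signal above cut-off counted as viable. Relative inhibition was calculated against vehicle and positive-control wells on the same plate.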

[2] = tested on: P. falciparum NF54-pfs16-GFP late (IV-V) stage gametocytes; assay: as above; conditions: stage: late (IV-V) gametocyte, incubation 72 h
Summary of the method: as §1

Row | SMILES | relative % inhibition ([1]; 0.5 µM) | relative % inhibition ([1]; 5 µM) | relative % inhibition ([2]; 0.5 µM) | relative % inhibition ([2]; 5 µM)
1 | CCOc1cc(Cl)c(C(C)NC(=O)c2cccc(OC)c2)cc1OCC (configuration not stated) | 24.8% | 60.9% | -6.93% | 41.6%
2 | Cc1cc(Nc2ccc(C)c(Cl)c2)n2nc(C(F)(F)F)nc2n1 | -5.05% | -8.28% | 13.1% | -2.09%
3 | CCOC(=O)c1c(C)n(-c2ccc(Cl)cc2)c2ccc(OC(=O)C=Cc3ccccc3)cc12 | 15.8% | 26.8% | 11.1% | 11.5%
4 | COc1ccc(C)c2sc(N(Cc3cccnc3)C(=O)c3ccc(C#N)cc3)nc12 | 11.9% | 35.9% | -23.5% | 7.81%
5 | CCn1nc(-c2ccc(C(=O)OC)cc2)nc2c(=O)n(C)c(=O)nc1-2 | 18.4% | 36.1% | 68% | 76.7%
6 | COc1cccc(Nc2nc(N)c3ccccc3n2)c1 | -16.5% | -5.49% | 7.14% | 1.59%
7 | COc1ccc(CCN2C(=O)c3[nH]nc(-c4cc(Cl)c(C)cc4O)c3C2c2ccccc2F)cc1 (configuration not stated) | 1.69% | -0.844% | 30.2% | 51.9%
8 | O=C(Nc1ccc(Cl)cc1C(=O)Nc1ccncc1)c1ccc(Cl)cc1Cl | 20.3% | 31.8% | -5.7% | -20.8%
9 | C=CCc1c(C)nc2ccccc2c1O | 5.51% | 13.3% | 36.3% | 53.7%
10 | CC1CC2=C(CC1CNCCCN(C)C)C(C)(C)CCC2 (configuration not stated) | 33.8% | 97.1% | 20.7% | 85.3%
11 | COc1ccc(C(=O)C(CCC(CNC(C)(C)C)C(=O)c2ccc(OC)cc2)CNC(C)(C)C)cc1 (configuration not stated) | 62.7% | 94% | 10.9% | 104%
12 | COc1ccc(C(=O)C2CC2c2ccc(Cl)cc2)cc1 (configuration not stated) | 8.75% | 79.1% | 14.7% | 48.3%
13 | CCOc1ccccc1CN1CCc2nc3cc(C(C)(C)C)nn3c(O)c2C1 | -6.1% | -4.88% | 66.3% | 76.6%
14 | CCN(CC)CCNc1ccnc2cc3ccccc3cc12 | 99.4% | 100% | 25.4% | 43.7%
15 | COc1ccc(C2NCCc3c2[nH]c2ccccc32)cc1CN1CCN(c2ccc(F)cc2)CC1 (configuration not stated) | 18.2% | 90% | 8.16% | 58%
16 | CC1CCN(Cc2c(O)ccc3cc(-c4nc5ccccc5s4)c(=O)oc23)CC1 | 2.97% | 94.7% | 18.2% | 18.4%
17 | CCOC(=O)c1cnc2c(CC)cccc2c1O | -5.02% | 0.0948% | 21.6% | 45.2%

Row | SMILES | relative % inhibition ([1]; 0.5 µM) | relative % inhibition ([1]; 5 µM) | relative % inhibition ([2]; 0.5 µM) | relative % inhibition ([2]; 5 µM)
18 | CCCCc1ccc(NS(=O)(=O)c2cc3c4c(c2)CCN4C(=O)CC3)cc1 | 12.3% | 1.37% | 0.5% | -7.42%
19 | N=c1n(CCN2CCCCC2)c2ccccc2n1CC(O)c1cccc(Br)c1 (configuration not stated) | 6.75% | 94.5% | 25.5% | 55.6%
20 | CCCCOc1ccc(C(=O)Nc2cc(C)on2)cc1 | 3% | 12.9% | -7.15% | 17.4%
21 | CC1CC(C)CN(C(=O)c2ccc(Cl)cc2Cl)C1 (configuration not stated) | -0.883% | -4.96% | 1.4% | 3.37%
22 | Cc1ccc(-c2cc3c(SCC(=O)Nc4cc(C(F)(F)F)ccc4Cl)nccn3n2)cc1 | -5.62% | -12% | 14.7% | -15.9%
23 | COc1ccc(CCN2CCC(CN(C)Cc3cnn(-c4ccccc4)c3)CC2)cc1 | 4.18% | 65.3% | 11.3% | -5.77%
24 | c1ccc(-c2ccc(-c3nc4ccccc4[nH]3)cc2)cc1 | -4.6% | -6.39% | 15.9% | 5.71%
25 | CSc1ccccc1C(=O)Nc1nc(-c2ccccn2)cs1 | 27.3% | 92.9% | 19.1% | 96.9%
26 | CCOc1ccc(CN2CCN(CC(O)COc3ccc(OCC(O)CN4CCN(Cc5ccc(OCC)cc5)CC4)cc3)CC2)cc1 (configuration not stated) | 6.71% | 74.7% | -16.8% | 8.51%
27 | CN1CCN(c2ccc(Nc3c4ccccc4nc4ccccc34)cc2)CC1 | 100% | 101% | 91.3% | 104%
28 | Cc1cc(=O)oc2c1ccc1oc(C(=O)c3ccccc3)c(C)c12 | 8.22% | 5.4% | 17.2% | -4.53%
29 | COc1ccccc1CNC(=O)CCn1c(=O)[nH]c2ccccc2c1=O | 27.4% | 28.5% | -5.22% | 2.14%
30 | Cc1ccccc1OCCSc1nc2ccc(NC(=O)c3cccs3)cc2s1 | 11.4% | 19.4% | 18.1% | 35.8%
31 | Oc1c(C(Nc2ccccn2)c2cccc(Oc3ccccc3)c2)ccc2cccnc12 (configuration not stated) | 1.66% | 98.2% | 18.4% | 97.7%
32 | COc1ccc(C(=O)Nc2nonc2-c2ccc(OC)c(OC)c2)cc1Cl | 33.4% | 31.6% | 13.1% | 59.1%
33 | COc1ccc2nc(C)cc(Nc3ccc(Cl)cc3)c2c1 | -10.1% | 13.9% | 7.89% | 11.7%
